# In the supplement of paper PMC8728848:
# The entries come from a sample that favours the strongest signals as a whole.
# B1: Protein L(A-C2) (Finegoldia magna), Q51912 (protein)
# chain: ADEPIDLEKLEEKRDKENVGNLPKFDNEVKDGSENPMAKYPDFDDEASTRFETENNEFEEKKVVSDNFFDQSEHPFVENKEETPETPETDSEEEVTIKANLIFANGSTQTAEFKGTFEKATSEAYAYADTLKKDNGEYTVDVADKGYTLNIKFAGKEKTPEEPKEEVTIKANLIYADGKTQTAEFKGTFEEATAEAYRYADALKKDNGEYTVDVADKGYTLNIKFAGKEKTPEEPKEEVTIKANLIYADGKTQTAEFKGTFEEATAEAYRYADLLAKENGKYTVDVADKGYTLNIKFAGKEKTPEEPKEEVTIKANLIYADGKTQTAEFKGTFAEATAEAYRYADLLAKENGKYTADLEDGGYTINIRFAGKKVDEKPEEKEQVTIKENIYFEDGTVQTATFKGTFAEATAEAYRYADLLSKEHGKYTADLEDGGYTINIRFAGKEEPEETPEKPEVQDGYASYEEAEAAAKEALKNDDVNKSYTIRQGADGRYYYVLSPVEAEEEKPEAQNGYATYEEAEAAAKKALENDPINKSYSIRQGADGRYYYVLSPVEAE
# Columns and labels:
# Experiment in all cases: glycan array binding signal (z-score within array); higher = stronger binding
# Settings in all cases: glycan notation: IUPAC condensed, linker removed
# [1] = target: GlcNAc(b1-3)Gal(b1-4)GlcNAc(b1-3)Gal(b1-4)GlcNAc(b1-2)Man(a1-3)[GlcNAc(b1-3)Gal(b1-4)GlcNAc(b1-3)Gal(b1-4)GlcNAc(b1-2)Man(a1-6)]Man(b1-4)GlcNAc(b1-4)GlcNAc
# Outline: (§1)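 Negative Z-scores can be read as non-binding. The Z-score is calculated within each array and then averaged across arrays of one protein sequence at different concentrations or buffers and across linkers. Arrays, 3228 in all, were curated from the Consortium for Functional Glycomics database and kept only where the protein sequence was available.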
# [2] = target: GlcNAc(b1-3)[GlcNAc(b1-6)]Gal(b1-4)GlcNAc
# Outline: as §1
# [3] = target: Man(a1-3)[Man(a1-6)]Man(a1-6)[Man(a1-2)Man(a1-3)]Man(b1-4)GlcNAc(b1-4)GlcNAc
# Outline: as §1
# Man(b1-4)GlcNAc = target: Man(b1-4)GlcNAc
# Outline: as §1
# [4] = target: Neu5Ac(a2-3)Gal(b1-3)GalNAc
# Outline: as §1
# [5] = target: Neu5Ac(a2-3)Gal(b1-3)GlcNAc(b1-2)Man
# Outline: as §1
# [6] = target: Neu5Ac(a2-3)Gal(b1-3)[GlcNAc(b1-6)]GalNAc
# Outline: as §1
# Neu5Ac(a2-3)Gal(b1-4)Glc = target: Neu5Ac(a2-3)Gal(b1-4)Glc
# Outline: as §1
# [7] = target: Neu5Ac(a2-3)Gal(b1-4)GlcNAc(b1-2)Man(a1-3)[GlcNAc(b1-4)][Neu5Ac(a2-3)Gal(b1-4)GlcNAc(b1-2)Man(a1-6)]Man(b1-4)GlcNAc(b1-4)GlcNAc
# Outline: as §1
# [8] = target: Neu5Ac(a2-3)Gal(b1-4)GlcNAc(b1-2)Man(a1-3)[Neu5Ac(a2-3)Gal(b1-4)GlcNAc(b1-2)Man(a1-6)]Man(b1-4)GlcNAc(b1-4)[Fuc(a1-6)]GlcNAc
# Outline: as §1
# [9] = target: Neu5Ac(a2-3)Gal(b1-4)GlcNAc(b1-3)Gal(b1-4)GlcNAc
# Outline: as §1
# [10] = target: Neu5Ac(a2-3)Gal(b1-4)GlcNAc(b1-3)Gal(b1-4)GlcNAc(b1-3)Gal(b1-4)GlcNAc(b1-2)Man(a1-3)[Neu5Ac(a2-3)Gal(b1-4)GlcNAc(b1-3)Gal(b1-4)GlcNAc(b1-3)Gal(b1-4)GlcNAc(b1-2)Man(a1-6)]GalNAc
# Outline: as §1
# [11] = target: Neu5Ac(a2-6)Gal(b1-4)GlcNAc(b1-2)Man
# Outline: as §1
# [12] = target: Neu5Ac(a2-6)Gal(b1-4)GlcNAc(b1-2)Man(a1-3)[Neu5Ac(a2-6)Gal(b1-4)GlcNAc(b1-2)Man(a1-6)]Man(b1-4)GlcNAc(b1-4)GlcNAc
# Outline: as §1
# [13] = target: Neu5Ac(a2-6)Gal(b1-4)GlcNAc(b1-2)Man(a1-6)Man(b1-4)GlcNAc(b1-4)GlcNAc
# Outline: as §1
# [14] = target: Neu5Ac(a2-6)Gal(b1-4)GlcNAc(b1-2)Man(a1-6)[Man(a1-3)]Man(b1-4)GlcNAc(b1-4)GlcNAc
# Outline: as §1
# [15] = target: Neu5Ac(a2-6)Gal(b1-4)GlcNAc(b1-3)Gal(b1-4)GlcNAc(b1-3)[Neu5Ac(a2-6)Gal(b1-4)GlcNAc(b1-3)Gal(b1-4)GlcNAc(b1-6)]GalNAc
# Outline: as §1
# [16] = target: Neu5Ac(a2-6)Gal(b1-4)GlcNAc(b1-3)Gal(b1-4)GlcNAc(b1-6)[Gal(b1-3)]GalNAc
# Outline: as §1
# [17] = target: Neu5Ac(a2-6)Gal(b1-4)GlcNAc6S
# Outline: as §1
# [18] = target: Neu5Gc(a2-3)Gal(b1-4)GlcNAc(b1-3)Gal(b1-4)GlcNAc(b1-2)Man(a1-3)[Neu5Gc(a2-3)Gal(b1-4)GlcNAc(b1-3)Gal(b1-4)GlcNAc(b1-2)Man(a1-6)]Man(b1-4)GlcNAc(b1-4)GlcNAc
# Outline: as §1
binder,measurement,setting,value
B1,glycan array binding signal (z-score),[1],1.91
same,glycan array binding signal (z-score),[2],-0.856
same,glycan array binding signal (z-score),[3],4.98
same,glycan array binding signal (z-score),Man(b1-4)GlcNAc,0.002
same,glycan array binding signal (z-score),[4],0.418
same,glycan array binding signal (z-score),[5],3.79
same,glycan array binding signal (z-score),[6],-0.278
same,glycan array binding signal (z-score),Neu5Ac(a2-3)Gal(b1-4)Glc,0.38
same,glycan array binding signal (z-score),[7],-0.228
same,glycan array binding signal (z-score),[8],2.19
same,glycan array binding signal (z-score),[9],-1.1
same,glycan array binding signal (z-score),[10],3.85
same,glycan array binding signal (z-score),[11],0.253
same,glycan array binding signal (z-score),[12],-0.037
same,glycan array binding signal (z-score),[13],-0.51
same,glycan array binding signal (z-score),[14],0.298
same,glycan array binding signal (z-score),[15],3.89
same,glycan array binding signal (z-score),[16],0.761
same,glycan array binding signal (z-score),[17],-0.725
same,glycan array binding signal (z-score),[18],0.473
